Assay results from the supplement of paper PMC6992640.

What follows are compounds tested on WHIM2 (cells of a triple-negative basal-like breast cancer xenograft) (assay: cell viability of combination (% of vehicle); higher = less cytotoxic). Conditions: 1 µM; 72 h; partner dose: 10 nM.
Protocol: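 PDX cells were treated for 72 h with each drug at 1 µM plus afatinib (10 nM; 1 µM for WHIM30). Luciferase viability is expressed as percent of vehicle.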

Row | SMILES | cell viability of combination
1 | O=C1C=CC=CC1=C1NC(=C2C=CC=CC2=O)N(c2ccc(C(=O)O)cc2)N1 [Deferasirox] + CN(C)C/C=C/C(=O)Nc1cc2c(Nc3ccc(F)c(Cl)c3)ncnc2cc1O[C@H]1CCOC1 [Afatinib] | 42.2
2 | CC[C@@]1(O)C(=O)OCc2c1cc1n(c2=O)Cc2cc3c(CN(C)C)c(O)ccc3nc2-1.Cl [Topotecan HCl] + CN(C)C/C=C/C(=O)Nc1cc2c(Nc3ccc(F)c(Cl)c3)ncnc2cc1O[C@H]1CCOC1 [Afatinib] | 25.2
3 | CCOC(=O)C1=C(COCCN)NC(C)=C(C(=O)OC)C1c1ccccc1Cl.O=S(=O)(O)c1ccccc1 (stereo unspecified) [Amlodipine Besylate] + CN(C)C/C=C/C(=O)Nc1cc2c(Nc3ccc(F)c(Cl)c3)ncnc2cc1O[C@H]1CCOC1 [Afatinib] | 51.7
4 | Cc1cc(Nc2ncc(Cl)c(Nc3ccccc3S(=O)(=O)C(C)C)n2)c(OC(C)C)cc1C1CCNCC1 + CN(C)C/C=C/C(=O)Nc1cc2c(Nc3ccc(F)c(Cl)c3)ncnc2cc1O[C@H]1CCOC1 [Afatinib] | 36.7
5 | COc1cc(C(=O)NS(=O)(=O)c2ccccc2C)ccc1Cc1cn(C)c2ccc(NC(=O)OC3CCCC3)cc12 [Zafirlukast] + CN(C)C/C=C/C(=O)Nc1cc2c(Nc3ccc(F)c(Cl)c3)ncnc2cc1O[C@H]1CCOC1 [Afatinib] | 52.2
6 | CC[C@@]1(O)C(=O)OCc2c1cc1n(c2=O)Cc2cc3c(CN(C)C)c(O)ccc3nc2-1 [Topotecan] + CN(C)C/C=C/C(=O)Nc1cc2c(Nc3ccc(F)c(Cl)c3)ncnc2cc1O[C@H]1CCOC1 [Afatinib] | 31.4
7 | Cl.Fc1ccc(C2CCNCC2COc2ccc3c(c2)OCO3)cc1 (stereo unspecified) [Paroxetine HCl] + CN(C)C/C=C/C(=O)Nc1cc2c(Nc3ccc(F)c(Cl)c3)ncnc2cc1O[C@H]1CCOC1 [Afatinib] | 49.6
8 | COc1cc2ncnc(Nc3ccc(F)c(Cl)c3)c2cc1NC(=O)C=CCN1CCCCC1 + CN(C)C/C=C/C(=O)Nc1cc2c(Nc3ccc(F)c(Cl)c3)ncnc2cc1O[C@H]1CCOC1 [Afatinib] | 29.8
9 | CN1CCN(CCOc2cc(OC3CCOCC3)c3c(Nc4c(Cl)ccc5c4OCO5)ncnc3c2)CC1 [Saracatinib (AZD0530)] + CN(C)C/C=C/C(=O)Nc1cc2c(Nc3ccc(F)c(Cl)c3)ncnc2cc1O[C@H]1CCOC1 [Afatinib] | 24.5
10 | CC(=O)c1cc2c(o1)C(=O)c1ccccc1C2=O [Napabucasin] + CN(C)C/C=C/C(=O)Nc1cc2c(Nc3ccc(F)c(Cl)c3)ncnc2cc1O[C@H]1CCOC1 [Afatinib] | 29.7
11 | Oc1c(Cl)cc(Cl)c2cccnc12 [Chloroxine] + CN(C)C/C=C/C(=O)Nc1cc2c(Nc3ccc(F)c(Cl)c3)ncnc2cc1O[C@H]1CCOC1 [Afatinib] | 45.9
12 | CNC(=O)c1cc(Oc2ccc(NC(=O)Nc3ccc(Cl)c(C(F)(F)F)c3)c(F)c2)ccn1 [Regorafenib] + CN(C)C/C=C/C(=O)Nc1cc2c(Nc3ccc(F)c(Cl)c3)ncnc2cc1O[C@H]1CCOC1 [Afatinib] | 44.2
13 | C=C1C(=CC=C2CCCC3(C)C2CCC3C(C)C=CC(C)C(C)C)CC(O)CC1O (stereo unspecified) [Doxercalciferol] + CN(C)C/C=C/C(=O)Nc1cc2c(Nc3ccc(F)c(Cl)c3)ncnc2cc1O[C@H]1CCOC1 [Afatinib] | 37.1
14 | CN(C)CC=CC(=O)Nc1cc2c(Nc3ccc(F)c(Cl)c3)ncnc2cc1OC1CCOC1 (stereo unspecified) [Afatinib (BIBW2992)] + CN(C)C/C=C/C(=O)Nc1cc2c(Nc3ccc(F)c(Cl)c3)ncnc2cc1O[C@H]1CCOC1 [Afatinib] | 32.4
15 | CC(C)(C)Cn1c(N)nc2ccc(-c3[nH]c(C(C)(C)C)nc3-c3ccc(F)cc3)nc21.CS(=O)(=O)O.CS(=O)(=O)O + CN(C)C/C=C/C(=O)Nc1cc2c(Nc3ccc(F)c(Cl)c3)ncnc2cc1O[C@H]1CCOC1 [Afatinib] | 35.4
16 | Clc1ccc(C(Cn2ccnc2)OCc2ccc(Sc3ccccc3)cc2)c(Cl)c1.O=[N+]([O-])O (stereo unspecified) [Fenticonazole Nitrate] + CN(C)C/C=C/C(=O)Nc1cc2c(Nc3ccc(F)c(Cl)c3)ncnc2cc1O[C@H]1CCOC1 [Afatinib] | 49.9

Row | SMILES | cell viability of combination
17 | CCOC(=O)c1c(CSc2ccccc2)n(C)c2cc(Br)c(O)c(CN(C)C)c12.Cl [Arbidol HCl] + CN(C)C/C=C/C(=O)Nc1cc2c(Nc3ccc(F)c(Cl)c3)ncnc2cc1O[C@H]1CCOC1 [Afatinib] | 45.2
18 | Cc1c(Cl)cccc1Nc1ccccc1C(=O)O [Tolfenamic Acid] + CN(C)C/C=C/C(=O)Nc1cc2c(Nc3ccc(F)c(Cl)c3)ncnc2cc1O[C@H]1CCOC1 [Afatinib] | 51
19 | Clc1ccc(CSC(Cn2ccnc2)c2ccc(Cl)cc2Cl)cc1.O=[N+]([O-])O (stereo unspecified) [Sulconazole Nitrate] + CN(C)C/C=C/C(=O)Nc1cc2c(Nc3ccc(F)c(Cl)c3)ncnc2cc1O[C@H]1CCOC1 [Afatinib] | 49.5
20 | COC(=O)C1=C(C)NC(C)=C(C(=O)OC2CCCN(Cc3ccccc3)C2)C1c1cccc([N+](=O)[O-])c1.Cl (stereo unspecified) [Benidipine HCl] + CN(C)C/C=C/C(=O)Nc1cc2c(Nc3ccc(F)c(Cl)c3)ncnc2cc1O[C@H]1CCOC1 [Afatinib] | 51.4
21 | CC(NCCCc1cccc(C(F)(F)F)c1)c1cccc2ccccc12 (stereo unspecified) [Cinacalcet] + CN(C)C/C=C/C(=O)Nc1cc2c(Nc3ccc(F)c(Cl)c3)ncnc2cc1O[C@H]1CCOC1 [Afatinib] | 46.1
22 | COc1cc2nccc(Oc3ccc(NC(=O)C4(C(=O)Nc5ccc(F)cc5)CC4)cc3)c2cc1OC.O=C(O)CC(O)C(=O)O [Cabozantinib malate (XL184)] + CN(C)C/C=C/C(=O)Nc1cc2c(Nc3ccc(F)c(Cl)c3)ncnc2cc1O[C@H]1CCOC1 [Afatinib] | 43.2
23 | Cc1nc(NC(=O)N2CCCC2C(N)=O)sc1-c1ccnc(C(C)(C)C(F)(F)F)c1 (stereo unspecified) + CN(C)C/C=C/C(=O)Nc1cc2c(Nc3ccc(F)c(Cl)c3)ncnc2cc1O[C@H]1CCOC1 [Afatinib] | 37.9
24 | C1=C\COCc2cc(ccc2OCCN2CCCC2)Nc2nccc(n2)-c2cccc(c2)COC/1 [Pacritinib] + CN(C)C/C=C/C(=O)Nc1cc2c(Nc3ccc(F)c(Cl)c3)ncnc2cc1O[C@H]1CCOC1 [Afatinib] | 38.8
25 | COC(=O)C1=C(C)NC(C)=C(C(=O)OCCN(C)Cc2ccccc2)C1c1cccc([N+](=O)[O-])c1.Cl (stereo unspecified) [Nicardipine HCl] + CN(C)C/C=C/C(=O)Nc1cc2c(Nc3ccc(F)c(Cl)c3)ncnc2cc1O[C@H]1CCOC1 [Afatinib] | 48
26 | CCCCCCCCc1ccc(CCC(N)(CO)CO)cc1.Cl [Fingolimod (FTY720)] + CN(C)C/C=C/C(=O)Nc1cc2c(Nc3ccc(F)c(Cl)c3)ncnc2cc1O[C@H]1CCOC1 [Afatinib] | 44.5
27 | CNC1CCC(c2ccc(Cl)c(Cl)c2)c2ccccc21.Cl (stereo unspecified) [Sertraline HCl] + CN(C)C/C=C/C(=O)Nc1cc2c(Nc3ccc(F)c(Cl)c3)ncnc2cc1O[C@H]1CCOC1 [Afatinib] | 49.2
28 | CO[C@H]1C[C@@H]2CC[C@@H](C)[C@@](O)(O2)C(=O)C(=O)N2CCCC[C@H]2C(=O)O[C@H]([C@H](C)C[C@@H]2CC[C@@H](O)[C@H](OC)C2)CC(=O)[C@H](C)/C=C(\C)[C@@H](O)[C@@H](OC)C(=O)[C@H](C)C[C@H](C)/C=C/C=C/C=C/1C [Rapamycin (Sirolimus)] + CN(C)C/C=C/C(=O)Nc1cc2c(Nc3ccc(F)c(Cl)c3)ncnc2cc1O[C@H]1CCOC1 [Afatinib] | 39.3
29 | Cl.Clc1ccccc1CN1CCc2sccc2C1 [Ticlopidine HCl] + CN(C)C/C=C/C(=O)Nc1cc2c(Nc3ccc(F)c(Cl)c3)ncnc2cc1O[C@H]1CCOC1 [Afatinib] | 47.9
30 | CC(C)COc1ccc(CNC(=O)N(Cc2ccc(F)cc2)C2CCN(C)CC2)cc1 [Pimavanserin] + CN(C)C/C=C/C(=O)Nc1cc2c(Nc3ccc(F)c(Cl)c3)ncnc2cc1O[C@H]1CCOC1 [Afatinib] | 50.8
31 | CCc1cnn2c(NCc3ccc[n+]([O-])c3)cc(N3CCCCC3CCO)nc12 (stereo unspecified) + CN(C)C/C=C/C(=O)Nc1cc2c(Nc3ccc(F)c(Cl)c3)ncnc2cc1O[C@H]1CCOC1 [Afatinib] | 16.4
